Inhibition data for twelve compounds are collected here from PubChem BioAssay.

In experiment [1] the target is Serine protease HTRA1 (Homo sapiens) (UniProt Q92743). The experiment is described as follows: confirming inhibition of human HTRA1 – biochemical, fluorescence polarization, confirmation (AID 540248;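 active = mean inhibition over three repeats above a set limit taken from the earlier primary screen, cut at about 37% in these data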;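 note: 0% = HTRA1 with DMSO and 100% = wells lacking HTRA1; inhibitors block probe binding so polarization drops and inhibition rises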). The note with it: recombinant HTRA1, FP-rhodamine activity-based probe, at 5.96 µM, active compounds read high. (In general: Fluorescence polarisation rises when a labelled molecule tumbles more slowly, as on binding a larger partner.)

Experiment [2] deals with (Lyso)-N-acylphosphatidylethanolamine lipase (Mus musculus) (UniProt Q8VD66). As to the kind of experiment: mouse ABHD4 hydrolase blockers, triplicate – biochemical, fluorescence polarization, confirmation (AID 720658;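 active = mean inhibition across replicates above the hit cutoff set in the primary screen, cut at about 30% in these data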;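 note: 0% = wild-type ABHD4 with DMSO and 100% = catalytically dead S159A mutant with DMSO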). The note with it: purified mABHD4, FP-Rh probe fluorescence polarization; at 8.92 µM; active compounds read high.
Sequence of (Lyso)-N-acylphosphatidylethanolamine lipase (Mus musculus) (Q8VD66 whole entry, looked up): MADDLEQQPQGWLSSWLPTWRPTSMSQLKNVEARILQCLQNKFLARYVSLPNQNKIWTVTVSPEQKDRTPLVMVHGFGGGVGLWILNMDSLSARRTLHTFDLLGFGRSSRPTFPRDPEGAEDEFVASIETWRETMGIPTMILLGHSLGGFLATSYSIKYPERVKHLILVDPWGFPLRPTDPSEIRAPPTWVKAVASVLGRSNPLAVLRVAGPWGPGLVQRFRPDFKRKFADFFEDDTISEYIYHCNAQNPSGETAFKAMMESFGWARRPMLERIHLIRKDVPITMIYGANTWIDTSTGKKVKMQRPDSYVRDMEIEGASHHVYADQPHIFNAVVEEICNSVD
The target of experiment [3] is Toll-like receptor 9 (Homo sapiens) (UniProt Q9NR96). The experiment is described as follows: disruptors of TLR9 binding to MyD88 – cell-based, CHO, BLA complementation, fluorescence, triplicate, confirmation (AID 540250;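 active = mean inhibition across three repeats above about 21% taken from the earlier screen, limit read from the data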;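 note: blue over green emission ratio reports constitutive TLR9 MyD88 association via BLA complementation; 0% = DMSO vehicle wells and 100% = clavulanate BLA inhibitor wells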). The note with it: CCF4 FRET ratio, at 4.98 µM, active compounds read high.
Sequence of Toll-like receptor 9 (Homo sapiens) (Q9NR96 whole entry, looked up): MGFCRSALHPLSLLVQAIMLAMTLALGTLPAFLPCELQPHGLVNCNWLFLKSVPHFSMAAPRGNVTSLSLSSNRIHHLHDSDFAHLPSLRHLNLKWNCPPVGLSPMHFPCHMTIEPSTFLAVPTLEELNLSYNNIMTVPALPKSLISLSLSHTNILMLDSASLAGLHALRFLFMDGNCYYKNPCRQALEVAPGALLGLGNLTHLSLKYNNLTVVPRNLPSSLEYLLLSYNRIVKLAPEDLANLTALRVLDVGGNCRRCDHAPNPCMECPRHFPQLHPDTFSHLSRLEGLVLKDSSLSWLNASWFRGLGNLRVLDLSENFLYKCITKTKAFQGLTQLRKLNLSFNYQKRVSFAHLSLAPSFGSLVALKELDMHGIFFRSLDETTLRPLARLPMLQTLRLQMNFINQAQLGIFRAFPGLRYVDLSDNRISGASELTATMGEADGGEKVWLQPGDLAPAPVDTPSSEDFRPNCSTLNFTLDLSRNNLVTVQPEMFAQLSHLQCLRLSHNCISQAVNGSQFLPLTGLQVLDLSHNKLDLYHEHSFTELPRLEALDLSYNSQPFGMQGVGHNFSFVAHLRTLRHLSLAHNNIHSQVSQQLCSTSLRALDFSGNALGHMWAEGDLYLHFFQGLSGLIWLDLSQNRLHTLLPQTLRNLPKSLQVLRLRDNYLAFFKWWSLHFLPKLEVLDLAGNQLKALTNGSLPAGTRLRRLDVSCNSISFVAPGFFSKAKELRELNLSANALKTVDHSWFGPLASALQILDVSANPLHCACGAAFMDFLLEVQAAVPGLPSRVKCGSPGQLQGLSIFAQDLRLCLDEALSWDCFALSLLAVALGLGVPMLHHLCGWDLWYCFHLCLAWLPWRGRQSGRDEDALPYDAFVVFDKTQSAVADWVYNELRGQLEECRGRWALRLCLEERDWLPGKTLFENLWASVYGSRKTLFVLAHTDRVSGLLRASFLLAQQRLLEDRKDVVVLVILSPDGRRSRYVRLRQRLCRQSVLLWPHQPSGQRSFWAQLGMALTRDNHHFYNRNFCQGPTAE
Experiment [4] is described as follows: BLA reporter readout interference – cell-based, fluorescence, artefact control for TLR9-MyD88 binding inhibitor project (AID 540251;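 active = mean inhibition above a 50% cutoff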;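 note: counterscreen of TLR9-MyD88 hits on CMV-driven BLA in CHO-K1 cells; 0% = DMSO alone and 100% = clavulanate blocking BLA; higher means less blue over green ratio so more BLA blockade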). The note with it: CHO-BLA cells, CCF4 FRET ratio, at 4.98 µM, active compounds read high.
Experiment [5] can be described thus: CHO cell viability loss – luminescence, single concentration, cytotoxicity control for TLR9-MyD88 binding inhibitor project (AID 588336). The note with it: TLR9-MyD88 CHO cells cytotoxicity, at 4.98 µM, active compounds read high.
Experiment [6] has as its target Nuclear receptor coactivator 3 (Homo sapiens) (UniProt Q9Y6Q9). As to the kind of experiment: NCOA3 GAL4-fusion reporter inhibition – cell-based, luminescence, quadruplicate, confirmation (AID 588792;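 active = mean inhibition over 43.08%, the solvent-only control mean plus 3 SD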;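 note: 0% = DMSO treated cells and 100% = gossypol at 36 µM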). The note with it: HEK293 GAL4-SRC3 luciferase reporter, at 3.6 µM, active compounds read high.
Experiment [7] has as its system transactivating tegument protein VP16 (Human herpesvirus 1), Gal4-VP16 luciferase reporter. As to the kind of experiment: repression of VP16-driven luciferase reporter – cell-based, luminescence, high throughput, counter-screen for SRC3 inhibitor project (AID 588794; in the data active = inhibition above about 30%). The note with it: mammalian cells, at 3.6 µM, active compounds read high. Background: In a reporter assay the amount or activity of a reporter protein is the signal.

The target of experiment [8] is Nuclear receptor coactivator 1 (Homo sapiens) (UniProt Q15788). As to the kind of experiment: NCOA1 GAL4-fusion reporter inhibition – cell-based, luminescence, quadruplicate, confirmation (AID 588820;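 active = mean inhibition above 46.68%, the untreated control wells mean plus 3 SD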;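 note: 0% = DMSO wells and 100% = gossypol 36 µM treated wells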). The note with it: HEK293 GAL4-SRC1 luciferase reporter, at 3.6 µM, active compounds read high.
Experiment [9] can be described thus: repression of VP16-driven luciferase reporter – cell-based, luminescence, high throughput, counter-screen for SRC1 inhibitor project (AID 588824; in the data active = inhibition above about 25%). The note with it: cell-based VP16 transactivation luciferase luminescence; at 3.6 µM; active compounds read high.
Experiment [10] concerns transactivating tegument protein VP16 (Human herpesvirus 1). The experiment is described as follows: compounds suppressing VP16-driven luciferase signal – cell-based, luminescence, single concentration, counter-screen for SRC2 inhibitor project (AID 652007; in the data active = inhibition above about 36%). The note with it: cell-based VP16 transactivation luciferase reporter, at 8.9 µM, active compounds read high.
Experiment [11] concerns the target Nuclear receptor coactivator 2 (Homo sapiens) (UniProt Q15596). As to the kind of experiment: inhibition of GAL4-SRC2 driven luciferase expression – cell-based, luminescence, HEK293, triplicate, confirmation (AID 652008;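 active = mean inhibition above 46.5%, the solvent-only control mean plus 3 SD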;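 note: 0% = DMSO-treated cells and 100% = Gossypol at 36 µM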). The note with it: HEK293 GAL4-SRC2 luciferase reporter, at 8.9 µM, active compounds read high.
In experiment [12] the target is Receptor-interacting serine/threonine-protein kinase 2 (Homo sapiens) (UniProt O43353). The experiment is described as follows: inhibitors of RIPK2 association with NOD2 – fluorescence, CHO cells, BLA complementation, triplicate, confirmation (AID 624370;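 active = mean inhibition across replicates above a set limit taken from the earlier primary screen, cut at about 21% in these data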;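 note: 0% = DMSO-only wells and the high end = clavulanate BLA-blocked wells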). The note with it: CCF4 FRET, at 4.98 µM, active compounds read high.
Sequence of Receptor-interacting serine/threonine-protein kinase 2 (Homo sapiens) (O43353 whole entry, looked up): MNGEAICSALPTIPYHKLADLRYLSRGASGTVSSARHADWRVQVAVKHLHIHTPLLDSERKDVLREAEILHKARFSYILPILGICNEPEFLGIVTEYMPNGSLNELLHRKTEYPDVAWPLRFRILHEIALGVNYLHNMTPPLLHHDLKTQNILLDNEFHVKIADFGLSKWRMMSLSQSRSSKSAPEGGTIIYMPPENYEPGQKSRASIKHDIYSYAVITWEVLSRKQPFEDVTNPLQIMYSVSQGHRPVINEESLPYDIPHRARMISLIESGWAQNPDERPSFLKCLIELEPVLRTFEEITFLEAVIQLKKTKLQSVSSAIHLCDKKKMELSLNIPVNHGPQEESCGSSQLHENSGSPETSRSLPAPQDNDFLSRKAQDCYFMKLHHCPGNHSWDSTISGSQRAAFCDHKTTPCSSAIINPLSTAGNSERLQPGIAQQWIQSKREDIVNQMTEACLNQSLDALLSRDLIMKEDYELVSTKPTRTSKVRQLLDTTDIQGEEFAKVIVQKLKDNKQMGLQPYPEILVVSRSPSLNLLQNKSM
Experiment [13] can be described thus: BLA reporter readout interference – cell-based, CHO-K1 CMV-bla, CCF4 FRET, fluorescence, artefact control for NOD2-RIPK2 interaction inhibitor project, confirmation (AID 624371;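 active = mean inhibition above the low-control mean inhibition plus three low-control SD, cut at about 11% in these data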;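 note: 0% = DMSO only wells and 100% = clavulanate high control wells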). The note with it: CCF4 FRET ratio, counterscreen, at 4.98 µM, active compounds read high. For orientation: The purpose of a counterscreen is to sort out artefacts and off-target activity.
Experiment [14] deals with Galanin receptor type 2 (Homo sapiens) (UniProt O43603). The experiment is described as follows: blockers of human galanin receptor 2 – cell-based, confirmation (AID 866; in the data active = inhibition above about 27%;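 note: cells stimulated with galanin at about its EC80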). The note with it: GALR2-expressing cells, antagonist mode, at 4 µM, active compounds read high.
The nature of experiment [15]: nonspecific BLA reporter inhibition – CHO NFAT-bla cells, FRET readout, counter-screen for GALR2 antagonist project, confirmation (AID 867;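 active = inhibition above the mean inhibition across tested compounds plus 3 SD, cut at about 27% in these data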;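 note: 0% = 500 nM thapsigargin stimulated wells and 100% = unstimulated BSA only wells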). The note with it: beta-lactamase FRET, thapsigargin-stimulated, at 4.2 µM, active compounds read high.
The nature of experiment [16]: reduced OD of V66 E. coli with T4 gene 2 phage – absorbance, RecBCD inhibitor project, confirmation (AID 651982;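 active = mean inhibition over triplicates exceeding the hit threshold derived in the original primary screen, cut at about 11% in these data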). The note with it: E. coli V66 + T4 2- phage, growth OD; at 11.9 µM; active compounds read high.
Experiment [17] can be described thus: bacterial growth inhibition – absorbance, high throughput, counter-screen for RecBCD inhibitor project (AID 651983; in the data active = inhibition above about 20%;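 note: E. coli strain V66 grown with compound alone and no phage infection; 0% = bacteria with DMSO vehicle only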). The note with it: E. coli viability, absorbance (OD) growth; at 11.9 µM; active compounds read high.
A short description of experiment [18]: reduced optical density, T4-challenged addAB+ bacteria – absorbance, E. coli V3065, T4 phage, counter-screen for RecBCD inhibitor project, confirmation (AID 651984;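 active = mean inhibition above the solvent-only control wells' mean plus 3 SD, cut at about 22% in these data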;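 note: higher means less bacterial growth from phage killing when AddAB is blocked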). The note with it: E. coli expressing H. pylori AddAB + T4 phage, OD growth; at 11.9 µM; active compounds read high; gene 2 mutant T4, recBCD-deleted host.

Values without a mark were called inactive. The list shows a part of the results. Activity calls are given as the source filed them. Cut-off read from the data, not from the text of the source, unless noted: active = inhibition above about 11%; inactive = the rest.

Sequence of Nuclear receptor coactivator 3 (Homo sapiens) (Q9Y6Q9 whole entry, looked up, the tested form may be a part): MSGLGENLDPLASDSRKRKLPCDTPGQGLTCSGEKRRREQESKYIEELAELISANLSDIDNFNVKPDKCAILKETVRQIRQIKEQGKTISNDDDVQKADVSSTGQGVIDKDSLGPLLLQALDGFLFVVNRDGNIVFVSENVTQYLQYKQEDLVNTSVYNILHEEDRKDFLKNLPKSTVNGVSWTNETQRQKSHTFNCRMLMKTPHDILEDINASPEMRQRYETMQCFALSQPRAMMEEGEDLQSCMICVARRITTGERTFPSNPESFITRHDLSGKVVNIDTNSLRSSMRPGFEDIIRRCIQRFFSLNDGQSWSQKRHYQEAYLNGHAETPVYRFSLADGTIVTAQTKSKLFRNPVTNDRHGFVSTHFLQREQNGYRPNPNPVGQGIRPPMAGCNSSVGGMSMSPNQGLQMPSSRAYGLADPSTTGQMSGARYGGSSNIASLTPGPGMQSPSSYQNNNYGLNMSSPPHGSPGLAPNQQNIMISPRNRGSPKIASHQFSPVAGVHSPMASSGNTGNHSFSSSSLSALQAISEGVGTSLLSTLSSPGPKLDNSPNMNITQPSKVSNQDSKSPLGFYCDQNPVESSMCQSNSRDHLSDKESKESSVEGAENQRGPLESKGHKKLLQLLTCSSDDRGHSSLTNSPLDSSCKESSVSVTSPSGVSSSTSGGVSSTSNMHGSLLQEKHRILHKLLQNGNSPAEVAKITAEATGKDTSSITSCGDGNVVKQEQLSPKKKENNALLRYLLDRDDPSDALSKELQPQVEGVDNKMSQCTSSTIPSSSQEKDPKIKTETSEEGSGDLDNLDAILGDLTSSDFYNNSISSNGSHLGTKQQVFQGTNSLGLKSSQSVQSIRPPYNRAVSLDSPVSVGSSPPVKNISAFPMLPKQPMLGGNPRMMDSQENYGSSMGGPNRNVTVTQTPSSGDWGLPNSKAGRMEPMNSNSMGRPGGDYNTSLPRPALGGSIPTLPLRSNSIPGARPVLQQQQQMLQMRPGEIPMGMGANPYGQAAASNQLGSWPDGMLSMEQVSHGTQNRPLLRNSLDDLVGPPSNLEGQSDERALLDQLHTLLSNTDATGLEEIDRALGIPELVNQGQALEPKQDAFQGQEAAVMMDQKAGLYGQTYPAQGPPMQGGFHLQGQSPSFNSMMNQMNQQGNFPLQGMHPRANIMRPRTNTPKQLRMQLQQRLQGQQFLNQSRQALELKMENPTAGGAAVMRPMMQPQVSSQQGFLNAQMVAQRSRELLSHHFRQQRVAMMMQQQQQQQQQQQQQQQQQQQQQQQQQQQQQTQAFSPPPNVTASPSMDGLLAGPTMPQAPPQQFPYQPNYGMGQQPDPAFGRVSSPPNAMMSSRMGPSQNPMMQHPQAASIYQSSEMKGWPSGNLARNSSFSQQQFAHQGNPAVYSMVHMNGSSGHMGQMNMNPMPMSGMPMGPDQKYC
Sequence of Nuclear receptor coactivator 2 (Homo sapiens) (Q15596 whole entry, looked up, the tested form may be a part): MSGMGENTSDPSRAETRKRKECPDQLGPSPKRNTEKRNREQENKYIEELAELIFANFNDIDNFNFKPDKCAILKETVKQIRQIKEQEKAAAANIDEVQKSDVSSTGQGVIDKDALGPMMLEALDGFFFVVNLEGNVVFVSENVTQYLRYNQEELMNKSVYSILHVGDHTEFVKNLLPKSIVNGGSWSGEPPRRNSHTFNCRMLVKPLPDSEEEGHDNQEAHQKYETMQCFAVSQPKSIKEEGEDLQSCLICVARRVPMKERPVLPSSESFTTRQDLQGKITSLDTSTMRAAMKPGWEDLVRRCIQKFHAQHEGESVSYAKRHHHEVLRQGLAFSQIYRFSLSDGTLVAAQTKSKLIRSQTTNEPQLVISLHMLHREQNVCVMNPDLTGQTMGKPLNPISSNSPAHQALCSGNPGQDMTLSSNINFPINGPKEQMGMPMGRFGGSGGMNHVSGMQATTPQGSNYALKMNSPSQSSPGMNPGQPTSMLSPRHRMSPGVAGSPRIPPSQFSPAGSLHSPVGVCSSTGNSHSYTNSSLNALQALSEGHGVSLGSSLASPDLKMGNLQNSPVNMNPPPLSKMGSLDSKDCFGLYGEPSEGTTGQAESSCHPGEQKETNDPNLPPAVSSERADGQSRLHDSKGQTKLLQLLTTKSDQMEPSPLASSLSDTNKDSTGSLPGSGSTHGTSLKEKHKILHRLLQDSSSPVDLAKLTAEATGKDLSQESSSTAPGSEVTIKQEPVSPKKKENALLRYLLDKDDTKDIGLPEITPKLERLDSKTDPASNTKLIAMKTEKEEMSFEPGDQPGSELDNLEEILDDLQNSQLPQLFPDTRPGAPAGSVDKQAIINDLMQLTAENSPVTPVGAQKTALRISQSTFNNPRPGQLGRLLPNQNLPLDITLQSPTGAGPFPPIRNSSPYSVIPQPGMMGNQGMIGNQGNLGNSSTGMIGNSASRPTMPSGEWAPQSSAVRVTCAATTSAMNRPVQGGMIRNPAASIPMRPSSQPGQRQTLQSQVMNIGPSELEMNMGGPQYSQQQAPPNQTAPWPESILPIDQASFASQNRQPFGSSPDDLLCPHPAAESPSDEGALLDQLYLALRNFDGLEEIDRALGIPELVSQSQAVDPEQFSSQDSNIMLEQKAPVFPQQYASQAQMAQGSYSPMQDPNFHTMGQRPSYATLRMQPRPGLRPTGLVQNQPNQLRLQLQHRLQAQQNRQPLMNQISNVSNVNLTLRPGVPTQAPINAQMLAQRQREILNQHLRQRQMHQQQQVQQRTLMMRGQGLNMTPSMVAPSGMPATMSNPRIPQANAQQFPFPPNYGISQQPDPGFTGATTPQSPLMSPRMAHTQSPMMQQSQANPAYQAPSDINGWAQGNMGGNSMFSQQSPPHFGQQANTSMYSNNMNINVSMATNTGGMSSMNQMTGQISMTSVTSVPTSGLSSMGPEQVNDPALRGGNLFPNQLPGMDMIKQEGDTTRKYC

The term inhibition denotes the drop in the measured response relative to a control, in per cent. Consider `COc1cccc(/C=N/Nc2ccc(S(=O)(=O)Nc3ccccc3C(=O)O)cc2[N+](=O)[O-])c1O`, for which the values for the inhibition in [1] and in [2] were 25.5% and 67.4% (active), respectively.
Take `CC(=O)N1CCN(c2ccc(NCc3ccc(C(C)C)cc3)cc2)CC1`: the inhibition in experiment [1] is 12.7%.
On to `CC1(C)CC(=O)C(C2c3ccccc3S(=O)(=O)c3ccccc32)C(=O)C1`, for which the figures for the inhibition in experiment [3], in experiment [4] and in [5] were -5.15%, -0.53% and 2.02%, respectively.
Turning to `CC(=O)Nc1ccc(S(=O)(=O)Nc2ccc(N3CCCCC3)cc2)cc1`, the inhibition in [1] was 63.4% (active); in [6], -3.95%; in experiment [7] it was 0.96%; in experiment [8] it was 4.11%; in experiment [9], 2.83%; in [10], -15.4%. Also, the inhibition in experiment [11] was 14.9%.
In the case of `Cc1cc(-c2csc(N)n2)c(C)n1Cc1ccccc1`, the inhibition in experiment [1] was 30.6%.
`Cc1cc(C)nc(SCc2ccccc2C#N)n1`: the inhibition is 1.99% in [3], 0.68% in experiment [4] and 2.36% in [5].
Take `CCOC(=O)C1Nc2ccc(C(F)(F)F)cc2C2C=CCC12` (configuration not stated): the values for the inhibition in experiment [1] and in [2] were 30.3% and 24.3%, respectively.
Regarding `CNC(=S)N/N=C/c1ccc(OCc2ccccc2)c(Br)c1`, the inhibition was 27.6% (active) in experiment [3]; 27.6% in experiment [4]; 43.4% (active) in [5]; 54.2% (active) in experiment [12]; 52.8% (active) in [13].
Consider `COc1cc(C(=O)N2C(=O)c3cccc(N)c3C2=O)cc(OC)c1OC`, for which the inhibition was 11.4% in experiment [3], 13.3% in experiment [4] and 1.27% in [5].
As to `COC(=O)Cc1cc(=O)oc2c(C)c(O)ccc12`, the inhibition in [14] is 7.7%; in [15], 16.5%; in [3], 13.3%; in [4], 16.3%; in [5] it was -0.43%; in [12] it was 23.8% (active). Besides, in experiment [13], the inhibition was 28.6% (active).
As for `Cc1cccc(NC(=O)c2nc(S(=O)(=O)Cc3ccccc3)ncc2Cl)c1`, the inhibition in experiment [3] is 46.4% (active); in experiment [4] it was 43.2%; in experiment [5], 97% (active); in experiment [12] it was 78.4% (active); in [13] it was 43.9% (active); in experiment [10] it was 38.7% (active). The inhibition in experiment [11] is 44.1%.
As to `Oc1c(CN2CCN(c3ccc(F)cc3)CC2)cc(Cl)c2cccnc12`, the inhibition in [1] was 50.9% (active); in experiment [6], 52.3% (active); in [7], 42.8% (active); in experiment [16], 4.78%; in experiment [17] it was 6.62%; in experiment [18] it was 3.33%.
